What was measured:
Assay in all cases: PBM binding z-score (relative to random genomic background probes); higher = stronger binding; sequences stand for … in GC…GCGATTGACAGCGTAGAATGAAGG
[1] = test system: RARb homodimer (NR concentration 270 nM)
Procedure, shortened: (§1)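 Ligand-free nuclear receptor dimers were bound for 1 h to custom Agilent 4×180K protein-binding microarrays. Detection used antibodies against each partner (one per run). Binding z-scores rest on regression-normalized fluorescence, with random background probes as the reference.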

[2] = test system: RARg:RXRa (NR concentration 270 nM, RXRa partner concentration 90 nM)
Procedure, shortened: as §1

[3] = test system: RARg homodimer (NR concentration 270 nM)
Procedure, shortened: as §1

[4] = test system: RXRa DBDmut IVT, anti-RXR (DBD mutation: RXRa K156A/R161A, NR concentration 90 nM)
Procedure, shortened: as §1

[5] = test system: RXRa homodimer (NR concentration 180 nM)
Procedure, shortened: as §1

[6] = test system: THRa:RXRa (NR concentration 90 nM, RXRa partner concentration 90 nM)
Procedure, shortened: as §1

[7] = test system: THRa homodimer (NR concentration 90 nM)
Procedure, shortened: as §1

[8] = test system: VDR:RXRa (NR concentration 270 nM, RXRa partner concentration 90 nM)
Procedure, shortened: as §1

[9] = test system: VDR homodimer (NR concentration 270 nM)
Procedure, shortened: as §1

| Sequence | PBM binding z-score [1] | PBM binding z-score [2] | PBM binding z-score [3] | PBM binding z-score [4] | PBM binding z-score [5] | PBM binding z-score [6] | PBM binding z-score [7] | PBM binding z-score [8] | PBM binding z-score [9] |
| --- | --- | --- | --- | --- | --- | --- | --- | --- | --- |
| GATACAGGCTCAAGGCCAGAGTACGCGTATTGAT | -0.491 | -0.284 | 0.128 | -0.619 | -0.27 | -0.479 | -0.602 | -0.543 | -0.14 |
| TCATATAGGGAAACAGGTGAAAGTCCGTAAGTTA | 0.562 | 0.344 | 0.215 | 1.66 | 0.796 | 0.537 | 0.314 | 0.918 | -0.0866 |
| ATCTCAAGGTAAAAGTTCAGTGAATCCCGAGGAT | 2.4 | 2.29 | 1.96 | 0.614 | 2.21 | 1.94 | 0.529 | 1.6 | 1.28 |
| TGTCGGAGGACACGAAAGGTCAGAGCTCGACATC | 4.55 | 4.97 | 5.76 | -0.334 | 4.22 | 3.78 | 1.3 | 3.34 | 1.38 |
| GCAGACAGGTGAAACGCCGGTAACTCAGGGTGGC | -0.057 | 0.644 | 0.166 | -0.634 | 0.513 | 0.157 | -0.511 | -0.708 | -0.512 |
| AATAAAGGGTCACTAGGCCAGAGTAGGTACGAAT | 4.18 | 5.83 | 6.43 | 2.48 | 5.89 | 2.82 | 0.263 | 4.04 | 2.36 |
| CCGTCTGGGGCAAGGTTACCATAACGCACAGCCA | 1.05 | 1.06 | 1.13 | -0.58 | 0.988 | 1.15 | 0.197 | 0.236 | 0.0669 |
| ACTATTAGTTGAGACGAGGGCAACCCATAGGTTG | 1.45 | 0.739 | 0.903 | 0.366 | 0.748 | 2.42 | 0.54 | 0.697 | 0.783 |
| CCTACTGGGGCAAAGGTTACCATACTCAGTACGA | 2.27 | 3.72 | 1.99 | 0.241 | 3.86 | 1.85 | -0.303 | 1.86 | 0.381 |
| GCGACTGGGGCAAAGCAGGTTACCCTAAGGTTGG | 0.988 | 0.329 | 0.427 | -0.421 | 0.394 | 2.85 | 0.12 | 0.0152 | -0.641 |
| CCTTCCGGGTCACTCCAGGTTATAGCATCGGAGT | 3.42 | 4.34 | 3.95 | 1.2 | 4.33 | 5.19 | 2.37 | 4.21 | 1.77 |
| ACTATTAGTTGACTTTGGGCAACCGATACGACGC | 0.274 | 0.43 | 0.635 | 0.79 | 0.476 | 0.55 | 0.0342 | 0.238 | 0.298 |
| CCGACTGGGGCAAAGGTTACCATCCTCAGTACGA | 2.19 | 3.56 | 1.56 | -0.109 | 4.04 | 1.77 | -0.0864 | 1.37 | -0.138 |
| CCTACTGGGCAAAGGTCATTGATCAGTCAAAGCA | 4.39 | 6.27 | 4.92 | 1.48 | 6.88 | 3.05 | 0.287 | 4.36 | 2.31 |
| ACTATTAGTTGACTGAGGGCAACCGATACGACGC | 1.72 | 0.837 | 1.38 | 1 | 0.572 | 1.91 | 1.06 | 2.41 | 1.71 |
| TCATATAGGTAAACAGGTGAACGTCCGTAAGTTA | 0.948 | 0.887 | 0.712 | 1.31 | 1.28 | 1.12 | 0.353 | 1.19 | 0.243 |
| CCTGACGGGTCACGAGGTTATAGCACGACGAGCG | 3.55 | 5.83 | 5.33 | 1.42 | 6.19 | 3.3 | 1.14 | 4.62 | 1.87 |
| TTGCCTAGGTCATGGGCCAGTATACCACGCGAAC | 3.1 | 4.39 | 4.41 | 0.413 | 3.94 | 3.35 | 1.54 | 2.21 | 0.622 |
| TCGAGTAGGATAGTCGGGGCATTCAGCCAACATA | -0.402 | -0.475 | -0.579 | 0.18 | -0.289 | 0.0302 | -0.471 | -0.319 | -0.497 |
| CCGACTGGGGCAAAGGTTTCCATACTCAGTACGA | 0.438 | 0.385 | 0.445 | 0.213 | 0.448 | -0.0772 | -0.282 | -0.277 | -0.026 |
| GGAATGAGGGCAAGTTGATAGCAGAGTTTGATGG | 1.65 | 1.55 | 2.21 | 2.79 | 1.04 | 1.85 | 1.02 | 1.18 | 2.22 |
| GCTAGTAGTTGAAAGGGCAACCGAATGATTCTCG | 1.73 | 1.22 | 0.96 | 0.488 | 1.47 | 0.474 | -0.735 | 0.183 | -0.34 |
| CGAACTAGGTCAAGGACAGCGAATCTCCGCACGC | 3.31 | 3.9 | 4.6 | 1.5 | 2.63 | 3.17 | 2.2 | 1.31 | 0.441 |
| TCATATAGGTAATACAGGTGCAAGTCGGCATCTA | 0.266 | 0.587 | 0.617 | 1.65 | 0.938 | 1.16 | -0.0511 | 1.91 | 1.03 |
| TCATATAGGTCAAGGTGAAAGTCGAACGATATGA | 3.84 | 5.31 | 5.43 | 1.56 | 5.05 | 3.47 | 1.36 | 2.94 | 0.356 |
| CCTGCTAGGTCAATGGTAAGCTAAAGCAGCTCGC | 2.43 | 3.52 | 3.82 | 1.66 | 1.96 | 2.03 | 0.52 | 0.595 | -0.274 |
